About 5,700 (36%) of roughly 16,000 compounds were called active. Not shown: some 24% with an inconclusive outcome. The list shows a part of the results. Unmarked numbers belong to inactive results. The call rests on the fitted dose curve; in most records, active means well fitted curve in the direction sought with a large enough effect; inconclusive means small, poorly fitted or top-dose-only effect, or effect the other way; inactive means no such curve, though single readings can be large or run the other way.
On the % scale 0 is the no-effect control and ±100 the full control effect.

Chain of Cytochrome P450 1A2 (Homo sapiens) (P05177 whole entry, looked up): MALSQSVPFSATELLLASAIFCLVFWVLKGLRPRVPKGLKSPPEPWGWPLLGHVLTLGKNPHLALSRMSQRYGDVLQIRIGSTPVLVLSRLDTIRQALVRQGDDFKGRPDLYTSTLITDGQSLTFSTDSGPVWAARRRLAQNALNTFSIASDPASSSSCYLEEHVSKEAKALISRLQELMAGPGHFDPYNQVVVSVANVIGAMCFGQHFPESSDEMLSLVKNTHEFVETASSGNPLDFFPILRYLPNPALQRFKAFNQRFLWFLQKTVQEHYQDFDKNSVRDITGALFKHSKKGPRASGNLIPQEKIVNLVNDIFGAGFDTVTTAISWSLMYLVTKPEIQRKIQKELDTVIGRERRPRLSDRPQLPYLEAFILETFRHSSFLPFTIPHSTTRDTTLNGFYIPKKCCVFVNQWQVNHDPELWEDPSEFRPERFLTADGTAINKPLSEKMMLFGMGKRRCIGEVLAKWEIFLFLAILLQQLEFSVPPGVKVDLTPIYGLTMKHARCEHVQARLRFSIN

The assay concerns the target Cytochrome P450 1A2 (Homo sapiens) (UniProt P05177). Briefly: Cytochrome panel assay with activity outcomes. As to conditions: recombinant CYP, pro-luciferin dealkylation, luminescence, p450-cyp1a2; series mostly up to 57.1 µM; activity, negative = inhibition: at the top concentration.
Take `Cc1noc(C)c1COc1ccc(C(=O)NCC2CCCO2)cc1` (stereo not drawn): the “activity, negative = inhibition” value was -17.4%.

For `COC(=O)Cn1c(CN(Cc2ccccc2)Cc2ccccc2)nc2c1c(=O)[nH]c(=O)n2C`, the “activity, negative = inhibition” value is -13.7%.

As for `Cc1ccc(S(=O)(=O)O[C@H]2C[C@@H](C(C)(C)C)CC[C@@H]2c2ccccc2)cc1`, the activity, negative = inhibition is -22.8% [at 2.29 µM].

In the case of `C=Cc1c(C)c2cc3[nH]c(cc4nc(cc5nc(cc1[nH]2)C(C)=C5CCC(=O)O)C(CCC(=O)O)=C4C)c(C)c3C=C`, the AC50 is 6310 nM (active). For `c1ccc(Nc2ncnc3ccc(-c4ccoc4)cc23)cc1`, the AC50 was 1580 nM (active).

On to `CN1CCN(c2ccncc2S(=O)(=O)N2CCN(C)CC2)CC1`, for which the activity, negative = inhibition is -7.43% [at 2.29 µM].

Take `COc1ccc(C(=O)Nc2ccc(C(=O)OCC(=O)c3ccccc3)cc2)cc1`: the “activity, negative = inhibition” value is -1.73%.

For `CCSC1=C(C#N)C2(CCCCC2)C(C#N)=C(N)N1`, the AC50 is 12600 nM (active).

As to `CC(NC(=O)CSc1nc(=O)cc(N)n1CCc1ccccc1)c1ccccc1` (stereo not drawn), the “activity, negative = inhibition” value is -15%.

Turning to `C=CCSc1nc2ccccc2c(=O)n1Cc1ccco1`, the AC50 was 25.1 nM (active).

Take `C=CCSC[C@@H]1Nc2cc(Cl)c(S(N)(=O)=O)cc2S(=O)(=O)N1`: the activity, negative = inhibition is -13.5% [at 25.6 µM].

For `Cc1ccccc1-c1cncnc1Nc1ccc(F)cc1`, the concentration at half-maximal activity (AC50) was 10000 nM (active).

Turning to `O=[N+]([O-])c1ccc(/C=N/n2c(COc3ccccc3)n[nH]c2=S)cc1`, the AC50 was 2820 nM (active).

Turning to `Cc1nc2cnc(N3CCOCC3)nc2n(CCC#N)c1=O`, the AC50 was 12600 nM (active).

Turning to `Cc1noc(C)c1C(=O)N1CCC2(CC1)CCN(c1ccncc1)CC2`, the “activity, negative = inhibition” value is -11%.

On to `Cc1cccc(CCNc2nc3ccccc3n3nnnc23)c1`, for which the AC50 is 891 nM (active).

Turning to `Cc1ccc(N2C(=O)C(Cl)=C(NCc3ccccc3)C2=O)c(C)c1`, the AC50 is 11200 nM (active).

Take `Cc1cc(C)c(NC(=O)NC(=O)c2ccc(F)cc2)c(C)n1`: the “activity, negative = inhibition” value is -8.66%.

With `CCOc1ccc(-n2c(N)c(C(=O)NCc3cccnc3)sc2=S)cc1`, the “activity, negative = inhibition” value is -14.8%.

Turning to `O=C(O)CC[C@]1(C(=O)O)CCC(=O)c2ccccc21`, the activity, negative = inhibition is -9.13% [at 11.4 µM].

As for `C/C=C\C(=O)N(CC)c1ccccc1C`, the “activity, negative = inhibition” value was -3.65% [at 25.6 µM].

For `O=C(O)/C=C\c1c2ccc(=O)c(O)c-2oc2c(O)c(O)ccc12`, the activity, negative = inhibition is -19.8% [at 2.29 µM].

As for `COc1ccc(Oc2nc(C)cc(C)c2S(=O)(=O)c2ccc(C)cc2)cc1`, the “activity, negative = inhibition” value was -22.5%.

With `CN1C(=O)C(CC(N)=O)N(NC(=O)c2ccc(Cl)cc2)C1=S` (stereo not drawn), the “activity, negative = inhibition” value was -4.34%.

Take `COc1ccc(C2C3=C(CC(C)(C)CC3=O)Oc3ncn(CC(C)C)c(=N)c32)cc1` (stereo not drawn): the “activity, negative = inhibition” value is -4.33%.

With `COC(=O)C1=C(C)C(c2ccc(OC)cc2)NC(=S)N1` (stereo not drawn), the “activity, negative = inhibition” value was -18.5%.

On to `Cc1cn(CC[C@H](N)C(=O)O)c(=O)[nH]c1=O`, for which the “activity, negative = inhibition” value is -9.38% [at 11.4 µM].

As for `C/C(=N\NC(=O)Cc1ccc(Cl)cc1)c1ccccn1`, the AC50 is 4470 nM (active).

Turning to `N#CCCn1c(=O)c(-c2ccc(Cl)cc2)nc2cnc(Oc3cccc(Cl)c3)nc21`, the “activity, negative = inhibition” value was -14.7%.

On to `CNc1nc(-c2cccc(C#N)c2)nc2ccccc12`, for which the AC50 is 79.4 nM (active).

On to `CC(=O)OC[C@H]1O[C@@H](O/N=C(\C)CCN2CCCc3nc(C)c(C)cc32)[C@H](OC(C)=O)[C@@H](OC(C)=O)[C@H]1OC(C)=O`, for which the activity, negative = inhibition was 0.931% [at 11.4 µM].

As for `O=C1CN2CCN(CC2)CC(=O)Nc2ccc(cc2)S(=O)(=O)c2ccc(cc2)NC(=O)CN2CCN(CC2)CC(=O)Nc2ccc(cc2)S(=O)(=O)c2ccc(cc2)N1`, the activity, negative = inhibition is -13.1% [at 11.4 µM].

On to `O=c1cnc2cnc(N3CCNCC3)nc2n1Cc1ccc(F)cc1`, for which the AC50 is 15800 nM (active).

With `CO/N=C\C[C@@H]1C=C[C@H](OC(C)=O)[C@H](COC(C)=O)O1`, the “activity, negative = inhibition” value was -9.17% [at 11.4 µM].

On to `COc1ncc2nc(-c3cccs3)c(=O)n(CCC#N)c2n1`, for which the AC50 was 6310 nM (active).

Turning to `COc1ccccc1CNc1nc(-c2cccnc2)nc2ccccc12`, the AC50 is 1000 nM (active).

Regarding `CCCn1c(C)nc2c(c1=O)c1nc3ccccc3nc1n2CCC1=CCCCC1`, the AC50 is 25100 nM (active).

As to `CC(=O)C=NCC(=O)O`, the activity, negative = inhibition was 0.0576% [at 11.4 µM].

Take `CCOc1cc(CNCCO)cc(Br)c1OCc1ccccc1Cl`: the AC50 is 158 nM (active).

Turning to `CC(C)=CCC/C(C)=C/CO/N=C1/C[C@@H](O)[C@@H](O)[C@@H]2[C@@H]3C(=O)N(C(C)(C)C)C(=O)[C@H]3CC[C@@H]12`, the “activity, negative = inhibition” value is -0.662% [at 11.4 µM].

As to `Cc1ccc(C(C(=O)NC2CCCCC2)N(CC2CCCO2)C(=O)CNC(=O)c2cccs2)cc1` (stereo not drawn), the “activity, negative = inhibition” value was -13%.

`CC(=O)NCCNc1nc(-c2c(C)noc2C)nc2ccccc12`: the AC50 is 1580 nM (active).

As for `CC(=O)NC1(c2cccc(F)c2)CCN(CC(=O)NC2CCCCC2)CC1`, the “activity, negative = inhibition” value was -13.1%.

In the case of `CCOC(=O)COc1ccc(/C=C/[N+](=O)[O-])c(OCC(=O)OCC)c1`, the AC50 was 3160 nM (active).

Consider `CS(=O)c1ccc(-c2nc(-c3ccc(F)cc3)c(-c3ccncc3)[nH]2)cc1` (stereo not drawn), for which the AC50 was 631 nM (active).

Regarding `CC(C)Oc1cccc(C(=O)NC(=S)N2CCN(c3ccc(C(F)(F)F)cc3[N+](=O)[O-])CC2)c1`, the “activity, negative = inhibition” value was -28%.

As for `O=C(COc1ccc(Br)cc1)Nc1ccc([N+](=O)[O-])cn1`, the concentration at half-maximal activity (AC50) is 2000 nM (active).

Take `CCN(CC(=O)O)CC(=O)O`: the “activity, negative = inhibition” value was -5.21% [at 11.4 µM].

As to `Nc1ccc(CCNc2ncnc3c2ncn3[C@@H]2O[C@@H](CO)[C@H](O)[C@@H]2O)cc1`, the “activity, negative = inhibition” value is -9.16%.

Turning to `CCOC(=O)c1cccc(NC(=O)COc2ccc([N+](=O)[O-])cc2)c1`, the AC50 was 12600 nM (active).

With `COc1ncc2nc(-c3ccc(F)cc3)c(=O)n(Cc3ccc(F)cc3)c2n1`, the AC50 was 1580 nM (active).

For `COc1ccc(C(=O)N2CCC3(CCCN(C(=O)Nc4cccc(F)c4)C3)CC2)cc1`, the AC50 is 20000 nM (active).

Consider `CC1CCCCN1c1nc(-c2ccncc2)nc2ccccc12` (stereo not drawn), for which the AC50 is 355 nM (active).

In the case of `O=C(Nc1cccc(-c2cn3cccnc3n2)c1)c1ccco1`, the AC50 is 31.6 nM (active).

As to `CCCCCCCCC[n+]1cccc2c3ccccc3ccc21`, the AC50 is 15800 nM (active).

In the case of `COC(=O)CCSc1cc([N+](=O)[O-])cc2c1c(C1OCCS1)nn2-c1ccccc1` (stereo not drawn), the AC50 was 28200 nM (active).

As for `CN(C)CCCNC(=O)c1cc2c3ccccc3n(C)c2s1`, the AC50 was 14100 nM (active).

As to `CC1(C)OC(=O)NC1=O`, the “activity, negative = inhibition” value was -5.07% [at 25.6 µM].

Regarding `N#C/C(=C\c1ccc(Cl)cc1)c1nc2ncccc2[nH]1`, the AC50 was 2000 nM (active).

Consider `C#C[C@]1(O)CC[C@@H]2[C@H]3CCc4cc(OC)ccc4[C@@H]3CC[C@@]21C`, for which the AC50 was 501 nM (active).

Take `O=C(Nc1nnc(-c2ccc(Cl)cc2)o1)Nc1ccccc1Cl`: the AC50 was 1580 nM (active).

Turning to `COC(=O)c1cc(C#N)c(NCc2ccc(Cl)cc2Cl)nc1C`, the “activity, negative = inhibition” value was 6.7%.

As for `COc1cccc(C(=O)N(C)c2nnc(-c3ccncc3)s2)c1`, the AC50 was 12600 nM (active).

`CCC(=O)NNC(=O)CCC(=O)Nc1ccccc1`: the “activity, negative = inhibition” value was 2.63%.

With `O=C(OCC#CCSc1nnc(-c2cccc3ccccc23)o1)c1ccco1`, the AC50 is 398 nM (active).

With `CCN1C(=O)[C@@H]2[C@H]3C(=CC[C@H]2C1=O)C(=O)[C@H]1OC1[C@H]3O` (stereo partly drawn), the activity, negative = inhibition is -3.23% [at 11.4 µM].

For `C=CCn1c(COc2ccccc2)nnc1SCC(=O)N/N=C/c1ccc(C)cc1`, the AC50 was 3550 nM (active).

As for `Cc1ccc(S(=O)(=O)N[C@@H](CCc2ccccc2)CC(=O)C(C)(C)C)cc1`, the activity, negative = inhibition was 2.3% [at 11.4 µM].

On to `CC(C)CN1CCCC2(CCN(S(=O)(=O)c3ccccc3)CC2)C1`, for which the “activity, negative = inhibition” value was 3.46%.

Turning to `CC(Cc1ccccc1)N/C=C1\CC(=O)NC1=O` (stereo not drawn), the “activity, negative = inhibition” value was -19.7%.

`COc1cccc(/C=N/n2nnc3c(cnn3-c3ccccc3)c2=O)c1`: the “activity, negative = inhibition” value is -27.9%.

`C#C[C@@]1(O)CC[C@@H]2[C@@H]3CCC4=CC(=O)CC[C@@H]4[C@H]3CC[C@]21C`: the activity, negative = inhibition is -14.1% [at 25.6 µM].

For the compound `Cc1cnc(CNc2nc(-c3ccccc3C(F)(F)F)nc3ccccc23)cn1`, the AC50 was 12600 nM (active).

As for `CCC(C)NC(=O)C1c2cc(OC)c(OC)cc2C(=O)N(C)C1c1cccs1` (stereo not drawn), the “activity, negative = inhibition” value was -7.16%.

Consider `Cc1nn(C(=O)CN2C(=O)c3ccccc3C2=O)c(C)c1Br`, for which the “activity, negative = inhibition” value is -9.22%.

For orientation: AC50 means the concentration giving half of the maximal activity seen.

For `C/C(CCC(=O)OC[C@@H]1O[C@H](C#Cc2ccccc2)C=C[C@@H]1Oc1ccc(C)cc1)=N/O[C@@H](C)c1cc(-c2c(C)cc(C)cc2C)no1`, the activity, negative = inhibition was -4.43% [at 11.4 µM].

As for `CC(C(=O)NCc1ccc2c(c1)OCO2)N1c2cccc3cccc(c23)S1(=O)=O` (stereo not drawn), the AC50 was 1780 nM (active).

With `Clc1cccc(C=NC=Nc2cccc(Cl)c2)c1`, the half-maximal activity concentration (AC50) is 631 nM (active).

Turning to `O=C(COC(=O)c1cnccn1)NCc1ccccc1`, the AC50 was 22400 nM (active).

`O=C(NCC(=O)N(c1ccccc1)C(C(=O)NC1CCCC1)c1cccnc1)c1cccs1` (stereo not drawn): the “activity, negative = inhibition” value is -1.5%.

As to `N[C@@H](C(=O)O)c1ccc(C(=O)O)c(O)c1`, the “activity, negative = inhibition” value is -18.4%.

Regarding `CCCCOc1ccc(CC(=O)NO)cc1`, the AC50 is 1580 nM (active).

As to `CC(C)(C)C(=O)NC(c1ccc(Cl)cc1)[C@]1(C)C[C@H]1C1CCCCC1` (stereo partly drawn), the “activity, negative = inhibition” value was -8.49%.

On to `FC(F)(F)c1ccccc1-c1ccc2ncnc(NC3CC3)c2c1`, for which the AC50 was 316 nM (active).

In the case of `COc1cccc(-c2nc(NCCNC(C)=O)c3ccccc3n2)c1`, the AC50 is 2510 nM (active).

As for `Cc1cnc(CNc2ncnc3ccc(-c4ccc(N(C)C)cc4)cc23)cn1`, the AC50 is 1000 nM (active).

Regarding `COCCn1nc2cc(C(=O)NCC34CC5CC(CC(C5)C3)C4)ccc2c1OC`, the “activity, negative = inhibition” value is -21.7%.

`COc1ccc(NC(=O)N2CC3(CCN(S(=O)(=O)c4ccccc4)CC3)C2)cc1`: the “activity, negative = inhibition” value is -22.4%.

With `CC(C)(C)N(NC(=O)c1ccccc1)C(=O)c1cccc(C(=O)N(NC(=O)c2ccccc2)C(C)(C)C)c1`, the “activity, negative = inhibition” value was 2.94%.

Turning to `COC(=O)N1CCC2(CCCN(Cc3ccccc3OC)C2)CC1`, the “activity, negative = inhibition” value was -13.1%.

Turning to `Cc1nc(SCC(=O)Nc2ccc3c(c2)OCCO3)c2oc3ccccc3c2n1`, the AC50 is 1000 nM (active).

Regarding `COc1ccc(C(=O)Nc2cccc(/C(C)=N/NC(=O)c3ccc([N+](=O)[O-])cc3)c2)cc1OC`, the “activity, negative = inhibition” value was -13.8%.

On to `c1ccc(CSc2nnc(-c3sccc3-n3cccc3)o2)cc1`, for which the AC50 is 2820 nM (active).

Source of the values: PubChem BioAssay AID1851 (National Center for Advancing Translational Sciences (NCATS), 2009).
